NFkB transloc inh – inhibitors of IL-1B driven NFkB p65 nuclear import, primary screen, imaging, HUVEC, IL-1B stimulus, high-content imaging | HUVEC IL-1B NFkB p65 nuclear translocation imaging | inhibition, % at 2 µM | actives 0.43% (n = 94,000);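 active = inhibition above about 30% together with a positive call from visual inspection of the well image, limit read from the data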;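 note: nuclear over cytoplasmic p65 intensity ratio measured by imaging; 0% = IL-1B stimulated DMSO wells and 100% = unstimulated DMSO wells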
ERa coact pot – enhancers of ERα–SRC-1 coactivator binding, primary screen, biochemical, TR-FRET, ERα LBD, low estradiol; coactivator binding (% of control), % at 25.6 µM; TR-FRET ERalpha-LBD/SRC-Cy5 coactivator binding, 2 h; 100 = basal binding, no effect; AID 639, 2007; actives 1.3% (n = 86,000); in the data active = activity above about 200%;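 note: binding measured in presence of low estradiol as agonist stimulus; 0% = peptide alone without receptor and 100% = receptor with peptide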
Target sequence (P03372 whole entry, looked up, the tested form may be a part): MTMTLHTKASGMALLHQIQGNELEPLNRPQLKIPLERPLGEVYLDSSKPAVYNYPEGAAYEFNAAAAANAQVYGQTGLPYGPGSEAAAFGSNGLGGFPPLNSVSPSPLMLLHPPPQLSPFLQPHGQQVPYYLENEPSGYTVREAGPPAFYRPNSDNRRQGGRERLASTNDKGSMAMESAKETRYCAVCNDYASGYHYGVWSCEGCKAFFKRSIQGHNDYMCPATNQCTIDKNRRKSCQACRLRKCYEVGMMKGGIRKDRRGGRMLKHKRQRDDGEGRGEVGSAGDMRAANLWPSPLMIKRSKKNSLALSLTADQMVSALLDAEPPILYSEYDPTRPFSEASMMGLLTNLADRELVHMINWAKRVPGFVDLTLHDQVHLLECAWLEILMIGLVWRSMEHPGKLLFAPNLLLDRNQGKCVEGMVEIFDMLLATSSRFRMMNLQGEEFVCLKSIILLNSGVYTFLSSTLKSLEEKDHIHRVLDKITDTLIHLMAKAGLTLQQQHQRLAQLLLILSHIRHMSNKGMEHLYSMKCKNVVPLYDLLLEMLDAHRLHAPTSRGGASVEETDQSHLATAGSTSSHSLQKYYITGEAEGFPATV
ERb SRC1 inh – inhibitors of ERβ-SRC1 coactivator interaction, primary screen, biochemical, TR-FRET, ERβ LBD, SRC-1 peptide; AID 633, 2007; TR-FRET ER-beta LBD / SRC1-Cy5 peptide binding; receptor agonist-loaded with 1 µM estradiol; inhibition, % at 25.6 µM; actives 1.3% (n = 86,000); Estrogen receptor beta (Homo sapiens), Q92731;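 active = compounds whose percent inhibition of the receptor-coactivator binding signal exceeds about 50% in the single-dose screen, limit read from the data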;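 note: 0% = receptor plus peptide wells without compound and 100% = peptide-only wells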
ERa coact inh – ERα–SRC-1 coactivator interaction inhibitors, primary screen, biochemical, TR-FRET, ERα LBD, estradiol-bound. inhibition, % at 25.6 µM. TR-FRET ER-alpha LBD / SRC-1 peptide. Estrogen receptor (Homo sapiens), P03372. actives 1.7% (n = 86,000); in the data active = inhibition above about 50%;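 note: 0% = receptor plus peptide control and 100% = peptide only without receptor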
NFkB transloc pot – enhancers of NFkB p65 translocation in HUVEC – imaging, IL-1B stimulus, high-content imaging, primary screen. activation, % at 2 µM. actives 0.3% (n = 94,000). AID 819, 2007. HUVEC IL-1B NFkB p65 nuclear translocation imaging;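 active = activation above 40%, about the mean plus 3 SD, also judged a hit on visual image review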;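 note: percent activation is computed from the nuclear over cytoplasmic p65 intensity ratio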
IL1B cytotox – cytotoxicity in IL-1B stimulated HUVEC, primary screen, cytotoxicity control for IL-1B NFkB translocation project, imaging, Hoechst nuclear count, IL-1B stimulus | HUVEC cell count loss | cell count reduction, % at 2 µM | actives 0.41% (n = 94,000) | AID 845, 2007;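 active = cell count reduction more than 3 SD above the screen-wide mean, cut at about 70% in these data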;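 note: normalized per plate to untreated control cells as the no-loss baseline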
Active calls of the source: *; . = no result given; [ ] = dose if it differs, or a comment. A selection: hits, their analogues and other compounds. The true share with any hit is near 3.6%.

SMILES	NFkB transloc inh	ERa coact pot	ERb SRC1 inh	ERa coact inh	NFkB transloc pot	IL1B cytotox
COc1ccc(NC(=O)c2ccco2)cc1NC(=O)c1ccc(Br)o1	-16	104	-1	-4	16	-15
CCOC(=O)c1sc(NC(=O)CCn2nnc3ccccc32)c(C(=O)OCC)c1C	.	183	8	15	.	.
Cc1cc2cc(CNC(=O)Nc3ccccc3)ccc2n1C	-15	222*[fluorescence artefact?]	17	11	15	-35
CC(=C1C(=O)c2ccccc2C1=O)N1CCN(Cc2ccccc2)CC1	-4	714*[fluorescence artefact?]	-2	0	5	-2
O=C(O)CCC(=O)N1CCN(c2ccc(C(=O)c3ccc(F)cc3)cc2)CC1	-6	249*	-7	13	6	3
Cc1cccc2c1[nH]c1nc(N/N=C\c3ccco3)nnc12	0	.	.	.	0	-25
CCOC(=O)C1=C(c2ccccc2)OC(N)=C(C#N)C1C1CCCCC1 (stereo unspecified)	19	76	1	0	-19	-126
CN(C)c1ncc(C2=C(Cl)C(=O)C(N3CCCC3)=C(Cl)C2=O)s1	7	9	94*[fluorescence artefact?]	97*[fluorescence artefact?]	-7	-15
O=C(Nc1cccc(-c2nc3ccccc3[nH]2)c1)c1cccc(NC(=O)c2ccco2)c1	-15	193	68*[fluorescence artefact?]	70*[fluorescence artefact?]	15	4
CC1CN(S(=O)(=O)c2ccc(Cl)c(C(F)(F)F)c2)CC(C)O1 (stereo unspecified)	-4	112	-3	-7	4	5
CC(C)(C)c1cc(C(c2cccnc2)N2CCN(CCO)CC2)cc(C(C)(C)C)c1O (stereo unspecified)	12	62	15	15	-12	-6
O=C(OCc1cc(=O)n2cc(Br)ccc2n1)C1COc2ccccc2O1 (stereo unspecified)	2	77	28	34	-2	-4
COc1ccc(NC(C)=O)cc1NC(=O)CSc1nc2ncccc2[nH]1	-13	116	-1	-1	13	-27
CCOC(=O)c1cn(-c2ccccc2)nc1-c1cccnc1	.	103	0	6	.	.
O=C(C1CCCCN1S(=O)(=O)c1ccccc1)N1CCCCC1 (stereo unspecified)	52*	104	3	5	-52	10
Cc1ccc2c(c1)N(CC(=O)NC1CCCc3ccccc31)C(=O)CO2 (stereo unspecified)	1	93	17	67*	-1	22
CN(C)CCCNC(CC(=O)Nc1ccc(Cl)cc1)C(=O)O (stereo unspecified)	.	126	-8	0	.	.
CC1=C(C(=O)Nc2ccccn2)C(c2cccnc2)n2nnnc2N1 (stereo unspecified)	-1	119	-8	-1	1	-15
Cc1ccc(C(C)C)c(OCC(=O)OCc2c(C)noc2C)c1	-17	134	51*[fluorescence artefact?]	-5	17	-36
Cc1cccn2c(=O)c3cc(C(=O)NC(C)c4ccccc4)c(=N)n(CCCn4ccnc4)c3nc12 (stereo unspecified)	.	99	3	14	.	.
Cc1ccc(C)c(C(=O)NCc2ccncc2)c1	2	52	47	28	-2	-36
O=C(Oc1ccccc1)c1cccc(COC(=O)c2cnccn2)c1	-30	87	-7	-7	30	87*
Cc1ccc(CNC(=O)c2cc3c(=O)n4ccccc4nc3n(Cc3ccco3)c2=N)cc1	.	53	55*[fluorescence artefact?]	82*[fluorescence artefact?]	.	.
CC(=O)NC(Cc1ccc(C)cc1)C(=O)NC1CCN(C(=O)c2cnccn2)CC1 (stereo unspecified)	-43	115	-3	-3	43*	-17
COc1ccc(OC)c(CN(CCCN2CCOCC2)S(=O)(=O)c2ccc(NC(C)=O)cc2)c1	7	123	-4	99*[fluorescence artefact?]	-7	-7
SMILES	NFkB transloc inh	ERa coact pot	ERb SRC1 inh	ERa coact inh	NFkB transloc pot	IL1B cytotox
CN(C)S(=O)(=O)N1CCN(c2ccc(Cl)cc2)CC1	4	42	6	1	-4	-48
N#Cc1cn(-c2ccccc2)nc1-c1cc2ccccc2oc1=O	-21	212*[fluorescence artefact?]	-10	0	21	-20
COc1ccc(CCNC(=O)CSc2nnc(Cc3csc(N)n3)n2C)cc1OC	1	129	-8	-13	-1	-18
CCN(CCCNC(=O)C1CCCN(S(=O)(=O)c2cnc[nH]2)C1)c1ccccc1 (stereo unspecified)	-1	106	13	-5	1	-20
CCOC(=O)Cc1csc(NS(=O)(=O)c2ccc(F)cc2)n1	-4	.	.	.	4	-3
COCc1nnc(NS(=O)(=O)c2ccc(C)cc2)s1	-10	104	-5	-4	10	2
Cc1cn(C(=O)C(C)N2C(=O)c3ccccc3C2=O)c(C)n1 (stereo unspecified)	-6	102	10	39	6	87*
C=CCn1c(SCC(=O)Nc2ccc(C(=O)OCC)cc2)nnc1-c1cccs1	.	755*[fluorescence artefact?]	10	-45	.	.
CCOC(=O)c1sc2cc([N+](=O)[O-])cc(SCC(=O)OC)c2c1N	-51	.	.	.	51*	9
CCOc1cc(S(=O)(=O)N(CC)CC)ccc1Br	-1	97	-3	-3	1	-20
CC1CCN(CC(O)COC2CCC(C(C)(C)C)CC2)CC1 (stereo unspecified)	-8	105	-6	5	8	6
CC(=O)c1cccc(S(=O)(=O)N2CCN(c3nc4cc(C)cc(C)c4cc3C#N)CC2)c1	-9	183	58*[fluorescence artefact?]	40	9	-22
O=C(O/N=C1/CCCc2occc21)c1ccccc1	1	.	.	.	-1	72*
O=C(Nc1ccc(NC(=O)C2CC2)cn1)c1ccccc1Cl	10	89	8	-2	-10	88*
CCN1CCc2nc(NC(=O)Cc3ccc4c(c3)OCCO4)sc2C1	2	60	19	54*	-2	-6
O=C(c1cc2ccccc2oc1=O)N(Cc1cccs1)Cc1ccccc1Cl	-3	102	12	-1	3	94*
COc1cccc(-c2cc(C(=O)Nc3cc(C)on3)no2)c1	4	428*[fluorescence artefact?]	30	23	-4	3
O=C(CSc1nc(C2CC2)nc2ccccc12)NCc1ccc2c(c1)OCO2	-3	.	.	.	3	-6
COc1ccc(CN2CCN(c3ccccn3)CC2)cc1OCc1ccccc1	.	99	3	-6	.	.
O=C(OCc1c(Cl)nc2sccn12)c1cc2c(s1)CCCC2	0	126	-1	-7	0	2
Cc1cc2oc(=O)cc(CN3CCOCC3)c2cc1C	2	104	-16	-14	-2	-13
CCOC(=O)COn1c(=O)c(=O)n(OC)c2ccccc21	-11	101	18	14	11	-85
